KKLEB cytotox = CF airway cell cytotoxicity counter-screen | KKLEB CF airway cells viability, ATPlite luminescence, overnight; hits give low values; cells stimulated with P. aeruginosa culture filtrate | activity change (cytotoxicity), % at 5 µM | hit rate 0.36% among 360,000 | AID 602141;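 active = corrected activity change at or below -50% at 5 µM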
PAX8 reporter = inhibitors of PAX8 transcriptional activity in RMG-I cells; RMG-I TPO-luciferase reporter, SteadyGlo, 24 h; inhibition, % at 12.6 µM; hit rate 1.2% among 360,000; AID 652154;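 active = mean replicate inhibition at least 60% with every replicate also reaching 60%; inconclusive = only one of the two criteria is met; inactive = mean below 60% and not all replicates reaching 60%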;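 also: luciferase light reporting Pax8 driven TPO promoter activity; plate controls were median of neutral control wells for no effect and mitoxantrone controls for full effect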
EWS-Fli block = inhibitors of EWS/Fli oncoprotein transcriptional activity | AID 651661 | A673 NR0B1-luciferase reporter, viability-normalised | hit rate 0.67% among 350,000 | inhibition, % at 12.6 µM;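 active = mean inhibition of at least 50% after viability correction, with every replicate also passing that limit; inconclusive = mean reaches 50% but only one of two replicates passes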;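 also: firefly luciferase signal divided by Alamar Blue viability fluorescence both relative to DMSO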
CF NFkB inh = cystic fibrosis NF-kB activation inhibition; KKLEB NF-kB-GFP reporter, PAF-induced, GFP fluorescence overnight; inhibition, % at 5 µM; hit rate 0.86% among 360,000; AID 588850;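 active = at least 50% inhibition at 5 µM, scaled per plate between neutral and stimulator controls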;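 also: PAF is a Pseudomonas aeruginosa culture filtrate used as stimulus; plate controls were PAF-stimulated DMSO wells for no effect and unstimulated DMSO wells for full effect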
HIF-2a block = inhibitors of HIF-2a; 786-0 RCC cells HIF-2a reporter, luciferase luminescence, overnight; inhibition, % at 18.8 µM; hit rate 0.72% among 360,000;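 active = inhibition of the luminescence signal of 40% or more relative to plate controls, in a single-dose primary screen at 18.75 µM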
DNA binder FP = DNA binding small molecules; shares compounds with EWS-Fli block; salmon sperm DNA acridine orange fluorescence polarization; AC35, µM (doses to about 68 µM), for inactives: top-dose activity change, negative = DNA binding; hit rate 2% among 640;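 active = fitted curve reaches a 35% signal fall AC35 below twice the sample's top valid tested dose, actives reach about 48 µM in these data; inactive = the rest, including activity in the rising direction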;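 also: lower polarization ratio signals compound binding to DNA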
* hit, by the source's call; ? = inconclusive; · = no result given; ! = a repeat was not active; [ ] = another dose, or the depositor's remark. Compounds with a hit are over-represented: about 2.1% of the library has one in this group of screens.

SMILES	KKLEB cytotox	PAX8 reporter	EWS-Fli block	CF NFkB inh	HIF-2a block	DNA binder FP
CO[C@H]1CN(C)C(=O)c2cc(NS(=O)(=O)CC(F)(F)F)ccc2OC[C@@H](C)N(CCC(F)(F)F)C[C@H]1C	·	4	2	·	·	·
CN(C)c1ccc(/C=N/Nc2nc3ccccc3o2)cc1	-13	-19	68*	1	-71	-7%
COc1ccc(S(=O)(=O)Nc2ccc3c(c2)C(=O)N([C@@H](C)CO)C[C@H](C)[C@H](CN(C)C)OCCCC[C@@H](C)O3)cc1	·	6	·	·	·	·
CCc1cccc2c(C(=O)CN3C(=O)C(=O)N(C4CCCC4)C3=O)c[nH]c12	16	-2	-1	-10	-7	·
Cc1cccnc1NCc1ccc(O)c2ncccc12	21	15	·	-8	5	·
O=C(Nc1nc(-c2ccc(F)c(F)c2)cs1)c1ccc(OCC2CCCO2)cc1 (stereo not given)	-30	14	74*	37	-11	-6%
Clc1cc(Br)ccc1OCCn1ccnc1	2	4	·	9	3	·
O=C(O)c1ccc(N/N=C/c2c(F)cccc2Cl)cc1	-9	82*	75*	14	22	-5%
CCCN1C(=O)/C(=C/c2nc3ccccc3c(=O)[nH]2)c2ccccc21	5	6	84*	-32	20	-1%
Brc1ccccc1-c1nnc2sc(Cc3ccccc3)nn12	-4	·	·	47	0	·
COc1ccc(CCC(C)NCC2CCCCC2)cc1 (stereo not given)	-7	15	90*	-6	22	2%
CN=c1scc(-c2ccccc2F)n1/N=C/c1ccc(O)c(O)c1O	-34	83*	56*	-3	-47	-3%
CCCCc1c(-c2ccccc2OC)ncn1Cc1ccc(C(C)(C)C)cc1	·	72*	62*	·	·	5%
CCCCNC1=CC(=O)C(=O)c2ccccc21	0	?	54*	4	8	2%
O=C(/C=C/c1ccc(Cl)cc1Cl)N(Cc1ccc(Cl)cc1)C1CCS(=O)(=O)C1 (stereo not given)	1	18	70*	2	-9	-10%
Nc1sc(-c2ccccc2)cc1-c1n[nH]c(=S)n1C1CCCCC1	7	13	59*	2	20	-13%
COCC(=O)N[C@@H]1C=C[C@H](CC(=O)NCc2ccccc2OC)O[C@@H]1CO	·	-7	4	·	·	·
Brc1ccc(CSc2nnc(-c3ccco3)o2)cc1	5	-46	82*	-13	-203	-3%
Nc1ccc(-c2nc3ccccc3s2)cn1	4	-205	-85	-25	-214	·
Cc1ccccc1S(=O)(=O)N1[C@H](CO)[C@@H](c2ccccc2)[C@@H]1C#N	·	-5	-4	·	·	·
O=C(N/N=C/c1cccnc1)c1cccc(Cl)c1	1	-11	5	2	-70	·
CC(Oc1cccc(Cl)c1)C(=O)NCCCCc1ccccc1 (stereo not given)	8	-3	87*	-4	-7	1%
COCCOC(=O)N1C(=O)[C@@]2(c3cc(C#CC4=CCCCC4)ccc31)[C@H](C(=O)NC[C@H](O)c1ccccc1)[C@H]1C(=O)O[C@H](c3ccccc3)[C@H](c3ccccc3)N1[C@@H]2c1ccc(O)cc1	·	-1	0	·	·	·
COC(=O)C[C@@H]1CC[C@@H]2[C@H](COc3ccc(NC(=O)c4cc(F)cc(F)c4)cc3C(=O)N2C)O1	·	-17	61*	·	·	-5%
O=C1Nc2ccccc2C1=Nc1ccc(Br)cc1	-3	0	55*	-1	10	-14%
SMILES	KKLEB cytotox	PAX8 reporter	EWS-Fli block	CF NFkB inh	HIF-2a block	DNA binder FP
O=C(C[C@@H]1C=C[C@@H](NC(=O)c2ccc(F)cc2)[C@H](CO)O1)NCc1ccncn1	·	-4	6	·	·	·
Nc1nc(=S)c2[nH]cnc2[nH]1	-6	94*	61*	2	13	3%
CN(C)CC#Cc1ccc([C@@H]2[C@@H](CO)N3C(=O)CN(C(=O)c4cccc(F)c4)C[C@H]23)cc1	·	-18	3	·	·	·
CCC(=O)Nc1cccc(-c2cnc3ccccc3n2)c1	0	-110	·	-2	-230	·
CC(=O)N(C)C[C@@H]1Oc2ncc(-c3ccccc3F)cc2C(=O)N([C@@H](C)CO)C[C@@H]1C	·	·	-8	·	·	·
Cc1ccccc1S(=O)(=O)N1CC[C@@H]2[C@@H](CO)Nc3ccc(-c4ccc(C#N)cc4)cc3[C@@H]21	·	24	54*	·	·	-17%
CO[C@@H]1CN(C)C(=O)c2cc(NC(=O)Nc3ccc(Cl)c(Cl)c3)ccc2OC[C@@H](C)NC[C@@H]1C	·	35	-1	·	·	·
C[C@@H]1CN([C@@H](C)CO)C(=O)c2cc(NC(=O)Nc3ccccc3)ccc2O[C@@H](C)CCCCO[C@@H]1CN(C)CC1CCCCC1	·	35	10	·	·	·
O=c1[nH]c(CN2CCN(S(=O)(=O)/C=C/c3ccccc3)CC2)nc2ccccc12	-4	10	9	-2	13	·
Cc1cc(-c2csc(N)n2)c(C)n1CCc1ccccc1	-5	·	·	-15	16	·
CO[C@H]1CN(C)C(=O)c2cc(NC(=O)NC(C)C)ccc2OC[C@H](C)N(Cc2ccc(-c3ccccn3)cc2)C[C@@H]1C	·	·	51*	·	·	12%
O=C(Nc1cccc(Oc2ccc3c(c2)C(=O)NC3=O)c1)c1cccs1	1	-6	74*	1	17	-6%
COC(=O)Cc1ccc(NC(=O)c2ccccc2Cl)cc1	16	-41	66*	6	-20	-11%
COc1ccccc1NC(=O)CSCc1ccc([N+](=O)[O-])cc1	-5	6	·	10	4	·
C[C@H]1CN([C@@H](C)CO)C(=O)Cc2cc(NC(=O)CCC(F)(F)F)ccc2O[C@H]1CN(C)Cc1ccc(C(=O)Nc2ccccc2N)cc1	·	46	53*	·	·	3%[56 µM]
C[C@@H]1CN([C@H](C)CO)C(=O)Cc2cc(NC(=O)c3ccncc3)ccc2O[C@H]1CN(C)C(=O)Nc1ccc(C(F)(F)F)cc1	·	-4	1	·	·	·
